Measured values: the supplement of paper PMC11732987, “Enantioselective OTUD7B fragment discovery through chemoproteomics screening and high-throughput optimisation” (Communications Chemistry, 2025)

Legend:
Assay in all cases: log2 ratio of Biotin-Ahx-Ub-VS probe labelling (compound/DMSO); higher = less target engagement, active = hit call of the paper (q ≤ 0.05, log2 ratio ≤ -1)
Details in all cases: treatment time: 3 h
[1] = compound: ClCC(=O)N[C@H]1CCCc2ccccc12
How it was run: (§1)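 HEK293T lysate (495 µg per sample, in Tris/CHAPS/IGEPAL buffer with protease inhibitors) was treated in triplicate with compound over a concentration series or DMSO for 3 h, then with Biotin-Ahx-Ub-VS (0.5 µM final) for 1 h. Labelled DUBs were NeutrAvidin-enriched, digested with LysC and trypsin, and run by diaPASEF LC-MS/MS. Spectronaut label-free protein quantities were global-median-normalised. Values are average log2 ratios compound/DMSO from an unpaired t-test, using proteins with ≥2 unique peptides.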

[2] = compound: CCC1N(CCc2cc(OC)c(Cl)cc12)C(=O)CCl
How it was run: (§2)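 For activity-based profiling, 495 µg portions of HEK293T lysate in Tris/CHAPS/IGEPAL buffer with protease inhibitors were treated in triplicate with compound at 50 or 200 µM or with DMSO for 3 h. A 1 h incubation with Biotin-Ahx-Ub-VS (0.5 µM final) followed, then NeutrAvidin enrichment, LysC and trypsin digestion and diaPASEF LC-MS/MS. The compound/DMSO base-two log ratios were averaged from median-normalised label-free quantities using an unpaired t-test. Proteins needed at least 2 unique peptides to be included.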

[3] = compound: CCCC1N(CCc2cc(OC)c(OC)cc12)C(=O)CCl
How it was run: as §2

[4] = compound: CN(Cc1cccc(Br)c1)C(=O)CCl
How it was run: as §2

[5] = compound: CN(Cc1cccc(OCc2ccccc2C)c1)C(=O)CCl
How it was run: as §2

[6] = compound: CN(Cc1ccccc1)C(=O)CCl
How it was run: as §2

[7] = compound: COc1ccc(CN(C)C(=O)CCl)cc1
How it was run: as §2

[8] = compound: COc1cccc(CN(CCCc2ccccc2)C(=O)CCl)c1
How it was run: as §2

[9] = compound: ClCC(=O)N1CCc2cc(Cl)c(Cl)cc2C1
How it was run: as §2

[10] = compound: ClCC(=O)N1CCc2nc(ncc2C1)-c1ccccc1
How it was run: as §2

[11] = compound: ClCC(=O)N1CCc2nocc2C1
How it was run: as §2

[12] = compound: ClCC(=O)N1CCc2scc(Br)c2C1
How it was run: as §2

[13] = compound: ClCC(=O)NC(C1CCCC1)c1cccs1
How it was run: as §2

[14] = compound: CCC1N(CCc2sccc12)C(=O)CCl
How it was run: as §2

[15] = compound: CN1c2ccccc2C(CS1(=O)=O)NC(=O)CCl
How it was run: as §2

[16] = compound: Cl.ClCC(=O)N1CCc2ncncc2C1
How it was run: as §2

[17] = compound: Cl.Cn1ncc2C(CCCc12)NC(=O)CCl
How it was run: as §2

[18] = compound: ClCC(=O)NC1CCOc2ccccc12
How it was run: as §2

[19] = compound: ClCC(=O)NC1CCCc2ccccc12
How it was run: as §1

[20] = compound: ClCC(=O)N[C@@H]1CCCc2ccccc12
How it was run: as §1

Measured: log2 ratio of Biotin-Ahx-Ub-VS probe labelling

OTUD7B (UniProt Q6GQQ9)
UniProt Q6GQQ9, sequence (Q6GQQ9 whole entry): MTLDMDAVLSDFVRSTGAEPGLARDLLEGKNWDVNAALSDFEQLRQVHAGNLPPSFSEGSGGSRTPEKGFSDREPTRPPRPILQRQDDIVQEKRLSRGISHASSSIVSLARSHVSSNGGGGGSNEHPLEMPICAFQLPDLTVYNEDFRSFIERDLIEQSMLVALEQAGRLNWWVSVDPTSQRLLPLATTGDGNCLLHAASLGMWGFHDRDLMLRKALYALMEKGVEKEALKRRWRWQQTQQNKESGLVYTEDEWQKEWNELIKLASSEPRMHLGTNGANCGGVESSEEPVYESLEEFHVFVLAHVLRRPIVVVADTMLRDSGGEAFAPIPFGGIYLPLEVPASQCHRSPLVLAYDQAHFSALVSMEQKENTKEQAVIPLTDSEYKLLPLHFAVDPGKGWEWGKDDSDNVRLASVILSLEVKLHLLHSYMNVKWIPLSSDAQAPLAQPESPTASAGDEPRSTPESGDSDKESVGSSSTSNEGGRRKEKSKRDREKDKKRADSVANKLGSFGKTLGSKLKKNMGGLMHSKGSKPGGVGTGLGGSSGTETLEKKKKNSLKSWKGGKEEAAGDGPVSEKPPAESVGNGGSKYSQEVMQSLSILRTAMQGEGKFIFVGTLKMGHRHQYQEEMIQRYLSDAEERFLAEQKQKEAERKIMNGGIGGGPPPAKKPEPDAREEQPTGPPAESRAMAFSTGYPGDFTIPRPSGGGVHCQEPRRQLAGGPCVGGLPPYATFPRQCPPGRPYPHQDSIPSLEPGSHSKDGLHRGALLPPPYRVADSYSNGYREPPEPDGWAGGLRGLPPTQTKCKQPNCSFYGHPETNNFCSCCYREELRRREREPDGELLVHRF
inactive: [1]; compound concentration: 3.13uM -0.851 | [2]; compound concentration: 50uM -0.0276 | [2]; compound concentration: 200uM -0.501 | [3]; compound concentration: 50uM -0.433 | [3]; compound concentration: 200uM -0.824 | [4]; compound concentration: 50uM -0.428 | [5]; compound concentration: 50uM -0.878 | [6]; compound concentration: 50uM -0.664 | [7]; compound concentration: 50uM -0.435 | [7]; compound concentration: 200uM -0.811 | [8]; compound concentration: 50uM -0.145 | [8]; compound concentration: 200uM -0.385 | [9]; compound concentration: 50uM -0.244 | [10]; compound concentration: 50uM -0.213 | [12]; compound concentration: 50uM -0.654 | [13]; compound concentration: 50uM -0.987
active: [1]; compound concentration: 6.25uM -1.39 | [1]; compound concentration: 12.5uM -2.2 | [1]; compound concentration: 25uM -3.03 | [1]; compound concentration: 50uM -3.18 | [1]; compound concentration: 100uM -3.43 | [1]; compound concentration: 200uM -3.45 | [4]; compound concentration: 200uM -1.07 | [5]; compound concentration: 200uM -2.2 | [6]; compound concentration: 200uM -1.45 | [9]; compound concentration: 200uM -1.67 | [10]; compound concentration: 200uM -1.67 | [11]; compound concentration: 50uM -1.21 | [11]; compound concentration: 200uM -3.03 | [12]; compound concentration: 200uM -2.61 | [13]; compound concentration: 200uM -2.95

USP5 (UniProt P45974)
UniProt P45974, sequence (P45974 whole entry): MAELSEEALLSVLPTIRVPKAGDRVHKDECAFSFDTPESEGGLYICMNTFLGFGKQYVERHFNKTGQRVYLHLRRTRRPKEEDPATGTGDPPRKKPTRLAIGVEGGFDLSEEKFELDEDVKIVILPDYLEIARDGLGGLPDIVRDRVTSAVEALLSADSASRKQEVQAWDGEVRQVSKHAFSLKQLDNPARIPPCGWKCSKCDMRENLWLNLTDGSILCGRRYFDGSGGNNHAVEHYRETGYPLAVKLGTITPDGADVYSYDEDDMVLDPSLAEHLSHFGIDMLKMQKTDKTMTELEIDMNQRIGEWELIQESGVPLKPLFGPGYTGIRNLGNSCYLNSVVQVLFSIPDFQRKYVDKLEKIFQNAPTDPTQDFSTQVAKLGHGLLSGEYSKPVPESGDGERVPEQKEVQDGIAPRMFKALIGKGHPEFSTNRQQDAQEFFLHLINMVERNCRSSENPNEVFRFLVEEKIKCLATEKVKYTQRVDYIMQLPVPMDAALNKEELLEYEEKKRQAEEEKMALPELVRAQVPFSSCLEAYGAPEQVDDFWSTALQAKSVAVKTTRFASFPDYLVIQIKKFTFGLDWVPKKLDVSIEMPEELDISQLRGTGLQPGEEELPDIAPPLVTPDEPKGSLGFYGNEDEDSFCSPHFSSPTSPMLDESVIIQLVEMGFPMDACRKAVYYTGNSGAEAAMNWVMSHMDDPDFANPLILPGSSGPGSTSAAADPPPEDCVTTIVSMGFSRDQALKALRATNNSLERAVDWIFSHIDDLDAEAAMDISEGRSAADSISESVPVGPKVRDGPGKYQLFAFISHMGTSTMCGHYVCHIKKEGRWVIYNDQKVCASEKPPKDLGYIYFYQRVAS
inactive: [14]; compound concentration: 50uM 0.107 | [14]; compound concentration: 200uM 0.165 | [15]; compound concentration: 50uM -0.0432 | [15]; compound concentration: 200uM -0.0749 | [16]; compound concentration: 50uM 0.179 | [16]; compound concentration: 200uM -0.233 | [17]; compound concentration: 50uM 0.122 | [17]; compound concentration: 200uM -0.00464 | [18]; compound concentration: 50uM 0.209 | [18]; compound concentration: 200uM 0.107 | [19]; compound concentration: 0.78uM -0.0702 | [19]; compound concentration: 1.56uM -0.0265 | [19]; compound concentration: 3.13uM -0.189 | [19]; compound concentration: 6.25uM -0.131 | [19]; compound concentration: 12.5uM -0.157 | [19]; compound concentration: 25uM -0.19 | [19]; compound concentration: 50uM -0.0861 | [19]; compound concentration: 100uM -0.067 | [19]; compound concentration: 200uM -0.0831 | [20]; compound concentration: 0.78uM -0.209 | [20]; compound concentration: 1.56uM -0.162 | [20]; compound concentration: 3.13uM -0.139 | [20]; compound concentration: 6.25uM -0.155 | [20]; compound concentration: 12.5uM -0.0604 | [20]; compound concentration: 25uM -0.131 | [20]; compound concentration: 50uM -0.159 | [20]; compound concentration: 100uM -0.0875 | [20]; compound concentration: 200uM -0.125 | [1]; compound concentration: 0.78uM -0.109 | [1]; compound concentration: 1.56uM -0.17 | [1]; compound concentration: 3.13uM -0.185 | [1]; compound concentration: 6.25uM -0.0549 | [1]; compound concentration: 12.5uM -0.103 | [1]; compound concentration: 25uM -0.119 | [1]; compound concentration: 50uM -0.0192 | [1]; compound concentration: 100uM -0.093 | [1]; compound concentration: 200uM -0.184 | [2]; compound concentration: 50uM 0.0912 | [2]; compound concentration: 200uM -0.014 | [3]; compound concentration: 50uM -0.158 | [3]; compound concentration: 200uM -0.268 | [4]; compound concentration: 50uM 0.304 | [4]; compound concentration: 200uM 0.538 | [5]; compound concentration: 50uM -0.113 | [5]; compound concentration: 200uM -0.0873 | [6]; compound concentration: 50uM -0.0827 | [6]; compound concentration: 200uM -0.00169 | [7]; compound concentration: 50uM -0.0203 | [7]; compound concentration: 200uM 0.204 | [8]; compound concentration: 50uM 0.212 | [8]; compound concentration: 200uM 0.11 | [9]; compound concentration: 50uM 0.412 | [9]; compound concentration: 200uM -0.121 | [10]; compound concentration: 50uM 0.389 | [10]; compound concentration: 200uM 0.254 | [11]; compound concentration: 50uM 0.00846 | [11]; compound concentration: 200uM 0.00188 | [12]; compound concentration: 50uM 0.214 | [12]; compound concentration: 200uM 0.0804 | [13]; compound concentration: 50uM 0.00222 | [13]; compound concentration: 200uM -0.112

USP36 (UniProt Q9P275)
UniProt Q9P275, sequence (Q9P275 whole entry): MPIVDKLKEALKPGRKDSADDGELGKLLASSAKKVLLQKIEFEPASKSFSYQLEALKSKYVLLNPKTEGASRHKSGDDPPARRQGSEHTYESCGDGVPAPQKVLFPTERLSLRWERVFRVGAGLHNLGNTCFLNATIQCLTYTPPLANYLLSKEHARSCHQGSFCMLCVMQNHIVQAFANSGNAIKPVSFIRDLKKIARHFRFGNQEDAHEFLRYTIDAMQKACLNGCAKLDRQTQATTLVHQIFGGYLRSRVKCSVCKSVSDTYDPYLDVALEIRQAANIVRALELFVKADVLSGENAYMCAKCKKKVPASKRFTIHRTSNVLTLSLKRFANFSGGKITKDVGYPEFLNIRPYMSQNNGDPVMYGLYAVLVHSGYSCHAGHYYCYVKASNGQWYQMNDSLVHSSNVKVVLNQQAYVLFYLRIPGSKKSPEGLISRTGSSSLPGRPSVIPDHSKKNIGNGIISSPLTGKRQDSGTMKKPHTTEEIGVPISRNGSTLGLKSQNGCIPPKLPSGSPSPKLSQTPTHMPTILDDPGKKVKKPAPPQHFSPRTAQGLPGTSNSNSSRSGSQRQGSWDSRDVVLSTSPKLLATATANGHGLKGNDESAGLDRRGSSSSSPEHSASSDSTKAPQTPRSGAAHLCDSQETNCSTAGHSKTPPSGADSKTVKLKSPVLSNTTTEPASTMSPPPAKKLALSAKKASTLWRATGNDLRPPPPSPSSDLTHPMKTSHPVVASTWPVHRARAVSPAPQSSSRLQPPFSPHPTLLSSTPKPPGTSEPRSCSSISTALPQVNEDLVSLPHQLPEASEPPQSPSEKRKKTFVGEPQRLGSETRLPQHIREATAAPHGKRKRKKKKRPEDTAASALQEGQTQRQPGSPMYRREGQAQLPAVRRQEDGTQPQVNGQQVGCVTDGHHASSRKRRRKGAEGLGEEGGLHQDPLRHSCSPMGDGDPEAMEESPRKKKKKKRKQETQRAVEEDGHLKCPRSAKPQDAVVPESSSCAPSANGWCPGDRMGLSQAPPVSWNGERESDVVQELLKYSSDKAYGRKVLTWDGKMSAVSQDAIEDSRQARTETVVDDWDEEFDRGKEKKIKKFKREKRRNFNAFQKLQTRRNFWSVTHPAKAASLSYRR
inactive: [14]; compound concentration: 50uM 0.0835 | [14]; compound concentration: 200uM 0.229 | [15]; compound concentration: 50uM -0.127 | [15]; compound concentration: 200uM -0.0119 | [16]; compound concentration: 50uM -0.031 | [16]; compound concentration: 200uM -0.0419 | [17]; compound concentration: 50uM -0.145 | [17]; compound concentration: 200uM 0.158 | [18]; compound concentration: 50uM -0.121 | [18]; compound concentration: 200uM 0.283 | [19]; compound concentration: 0.78uM 0.0108 | [19]; compound concentration: 1.56uM -0.0128 | [19]; compound concentration: 3.13uM -0.0405 | [19]; compound concentration: 6.25uM -0.0421 | [19]; compound concentration: 12.5uM -0.0282 | [19]; compound concentration: 25uM -0.0131 | [19]; compound concentration: 50uM -0.0217 | [19]; compound concentration: 100uM -0.0954 | [19]; compound concentration: 200uM -0.112 | [20]; compound concentration: 0.78uM 0.107 | [20]; compound concentration: 1.56uM -0.0192 | [20]; compound concentration: 3.13uM 0.083 | [20]; compound concentration: 6.25uM 0.157 | [20]; compound concentration: 12.5uM 0.0169 | [20]; compound concentration: 25uM 0.092 | [20]; compound concentration: 50uM -0.0214 | [20]; compound concentration: 100uM 0.019 | [20]; compound concentration: 200uM -0.0674 | [1]; compound concentration: 0.78uM -0.0951 | [1]; compound concentration: 1.56uM 0.0305 | [1]; compound concentration: 3.13uM 0.102 | [1]; compound concentration: 6.25uM -0.0246 | [1]; compound concentration: 12.5uM -0.0557 | [1]; compound concentration: 25uM -0.0153 | [1]; compound concentration: 50uM -0.0239 | [1]; compound concentration: 100uM -0.0145 | [1]; compound concentration: 200uM 0.0455 | [2]; compound concentration: 50uM -0.334 | [2]; compound concentration: 200uM -0.141 | [3]; compound concentration: 50uM -0.272 | [3]; compound concentration: 200uM -0.0152 | [4]; compound concentration: 50uM -0.113 | [4]; compound concentration: 200uM -0.219 | [5]; compound concentration: 50uM -0.207 | [5]; compound concentration: 200uM -0.146 | [6]; compound concentration: 50uM -0.167 | [6]; compound concentration: 200uM -0.139 | [7]; compound concentration: 50uM -0.166 | [7]; compound concentration: 200uM -0.1 | [8]; compound concentration: 50uM -0.116 | [8]; compound concentration: 200uM -0.158 | [9]; compound concentration: 50uM -0.152 | [9]; compound concentration: 200uM 0.149 | [10]; compound concentration: 50uM -0.0391 | [10]; compound concentration: 200uM -0.252 | [11]; compound concentration: 50uM -0.06 | [11]; compound concentration: 200uM -0.0333 | [12]; compound concentration: 50uM 0.0162 | [12]; compound concentration: 200uM 0.122 | [13]; compound concentration: 50uM -0.296 | [13]; compound concentration: 200uM -0.0298
